Test results published in PubChem BioAssay (Tox21).
Results filed as inconclusive are left out. The source made the active and inactive calls. Unless noted, calls follow the shape of the dose curve; as a rule, active = well fitted curve in the direction sought with a large enough effect in the repeat runs; inconclusive = weak or mixed curves; inactive = no such curve, though single readings can be large; an effect the other way counts as inactive or inconclusive.

Experiments:
[1] = molecular target: Aryl hydrocarbon receptor (Homo sapiens) (UniProt P35869); test: qHTS assay to identify small molecule that activate the aryl hydrocarbon receptor (AhR) signaling pathway (AID 743085); also: nearly all actives have a fitted effect of over 15% in size; also: potency is read from the fitted curve at half-maximal effect;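 as to activation: HG2L7.5c1 human HepG2 liver cells with stably integrated DRE-driven firefly reporter; series mostly up to about 70 µM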
Aryl hydrocarbon receptor (Homo sapiens), sequence (P35869 whole entry, looked up): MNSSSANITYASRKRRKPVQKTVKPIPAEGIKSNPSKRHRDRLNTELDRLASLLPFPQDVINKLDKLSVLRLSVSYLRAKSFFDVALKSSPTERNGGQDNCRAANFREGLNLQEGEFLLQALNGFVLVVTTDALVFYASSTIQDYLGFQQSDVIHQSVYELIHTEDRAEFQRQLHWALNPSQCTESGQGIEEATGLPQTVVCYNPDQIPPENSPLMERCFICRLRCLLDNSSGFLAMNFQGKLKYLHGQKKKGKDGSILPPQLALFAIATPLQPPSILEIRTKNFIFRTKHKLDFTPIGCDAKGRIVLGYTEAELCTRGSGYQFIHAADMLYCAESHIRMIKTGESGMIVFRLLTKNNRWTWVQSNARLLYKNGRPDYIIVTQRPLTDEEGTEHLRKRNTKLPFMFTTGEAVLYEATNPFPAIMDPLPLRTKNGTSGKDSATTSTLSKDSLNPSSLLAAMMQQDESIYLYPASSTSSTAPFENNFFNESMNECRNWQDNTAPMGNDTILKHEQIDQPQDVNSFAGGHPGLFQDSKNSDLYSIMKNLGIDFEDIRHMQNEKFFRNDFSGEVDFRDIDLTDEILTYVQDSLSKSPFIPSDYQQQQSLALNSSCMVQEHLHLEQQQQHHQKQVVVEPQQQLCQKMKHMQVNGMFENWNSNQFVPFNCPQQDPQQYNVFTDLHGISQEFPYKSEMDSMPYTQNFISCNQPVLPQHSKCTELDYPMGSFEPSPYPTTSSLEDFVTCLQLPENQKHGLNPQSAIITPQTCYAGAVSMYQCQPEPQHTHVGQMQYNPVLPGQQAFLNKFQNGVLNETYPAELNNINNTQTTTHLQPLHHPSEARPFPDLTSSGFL
How it was run: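 24 h compound exposure, 37C, HepG2-derived HG2L7.5c1 cells with DRE-responsive luciferase. Readouts: fluorescence viability, then luminescence at room temperature after 30 min.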

[2] = qHTS assay to identify small molecule antagonists of the peroxisome proliferator-activated receptor gamma (PPARg) signaling pathway - cell viability counter screen (AID 743194); also: nearly all actives have a fitted effect of over 55% in size
How it was run: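 PPARg-UAS-bla HEK293H cells were plated, rested 5 h at 37 C, then treated with compounds plus rosiglitazone (50 nM final) for 17 h at 37 C; viability was then read by CellTiter-Glo luminescence after 30 min at room temperature.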

[3] = qHTS assay for small molecule agonists of the antioxidant response element (ARE) signaling pathway - cell viability counter screen (AID 743203; calls by dose curve; also: nearly all actives have a fitted effect of over 55% in size)
How it was run: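 HepG2 cells carrying ARE-driven beta-lactamase; 2,000 cells/well; 5 hrs plating; compound pinned from DMSO; 16 hrs 37C/5% CO2; CellTiter-Glo added; 30 min RT; luminescence.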

[4] = qHTS assay for small molecule activators of the heat shock response signaling pathway - cell viability counter screen (AID 743209); also: nearly all actives have a fitted effect of over 50% in size
How it was run: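 Luminescence from CellTiter-Glo, added after the beta-lactamase FRET read, gave the viability signal. Cells were HSE-bla HeLa treated with DMSO-dissolved compounds for 5 h at 37 C following overnight plating.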

[5] = qHTS assay for small molecule activators of the heat shock response signaling pathway (AID 743210; active = well fitted activation curve with a large enough effect in the signal ratio in the repeat runs, with a control signal flat, not every such curve was filed as active; the % refers to the signal ratio;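 also: HeLa cells with beta-lactamase reporter driven by heat shock elements; series mostly up to about 63 µM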)
How it was run: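 Reporter gene assay: HeLa cells stably bearing an HSE-bla construct, compound treatment 5 h at 37 C, LiveBLAzer substrate 2.5 h at RT, fluorescence intensity.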

[6] = qHTS assay to identify small molecule agonists of the farnesoid-X-receptor (FXR) signaling pathway - cell viability counter screen (AID 743218); also: nearly all actives have a fitted effect of over 45% in size
How it was run: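 HEK 293T FXR-bla cells; 5 h pre-incubation, 16 h compound exposure at 37 C; LiveBLAzer substrate 2 h RT, then CellTiter-Glo 30 min RT, luminescence.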

[7] = qHTS assay to identify small molecule antagonists of the farnesoid-X-receptor (FXR) signaling pathway - cell viability counter screen (AID 743221; active = well fitted cell-killing curve with a large enough effect in the repeat runs, not every such curve was filed as active; also: nearly all actives have a fitted effect of over 50% in size)
How it was run: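 In GeneBLAzer FXR-UAS-bla HEK 293T cells stimulated with 50 uM chenodeoxycholic acid (final), compounds acted for 16 h at 37 C. Viability was assessed afterwards by CellTiter-Glo luminescence.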

[8] = qHTS assay for small molecule agonists of the antioxidant response element (ARE) signaling pathway (AID 743202; active = well fitted activation curve with a large enough effect in the signal ratio in the repeat runs, not every such curve was filed as active; the % refers to the signal ratio; also: potency is read from the fitted curve at half-maximal effect)
How it was run: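 Compounds delivered in DMSO to ARE-bla HepG2 cells (2,000 cells/well, pre-incubated 5 h) and left 16 h at 37 C. LiveBLAzer B/G FRET substrate then added for 2 h at RT before fluorescence reading.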

[9] = qHTS assay to identify small molecule agonists of the peroxisome proliferator-activated receptor delta (PPARd) signaling pathway - cell viability counter screen (AID 743211); also: nearly all actives have a fitted effect of over 55% in size
How it was run: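 Luminescent ATP viability assay (CellTiter-Glo, 30 min RT) in UAS-bla HEK293H cells carrying the PPAR delta reporter construct, 3000 cells/well, after a 17 h compound treatment at 37 C.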

[10] = molecular target: Peroxisome proliferator-activated receptor delta (Homo sapiens) (UniProt Q03181); test: qHTS assay to identify small molecule agonists of the peroxisome proliferator-activated receptor delta (PPARd) signaling pathway (AID 743212; calls by dose curve)
Peroxisome proliferator-activated receptor delta (Homo sapiens), sequence (Q03181 whole entry, looked up): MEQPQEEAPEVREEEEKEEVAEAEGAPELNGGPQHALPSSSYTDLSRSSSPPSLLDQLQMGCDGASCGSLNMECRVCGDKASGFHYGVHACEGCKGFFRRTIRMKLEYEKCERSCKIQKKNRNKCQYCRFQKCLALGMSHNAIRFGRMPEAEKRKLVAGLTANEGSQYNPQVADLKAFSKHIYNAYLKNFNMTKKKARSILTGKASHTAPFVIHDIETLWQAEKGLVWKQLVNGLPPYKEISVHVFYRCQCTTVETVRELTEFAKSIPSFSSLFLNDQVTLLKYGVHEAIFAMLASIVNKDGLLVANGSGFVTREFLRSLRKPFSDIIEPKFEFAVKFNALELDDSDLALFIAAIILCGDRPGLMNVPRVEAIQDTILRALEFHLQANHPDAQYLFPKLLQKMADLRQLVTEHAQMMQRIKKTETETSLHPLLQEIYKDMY
How it was run: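 A PPARd-bla HEK293H line with beta-lactamase under an Upstream Activator Sequence is treated with compounds at 37 C. Substrate loading for 2 h at room temperature precedes the fluorescence measurement.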

[11] = qHTS assay to identify small molecule antagonists of the peroxisome proliferator-activated receptor delta (PPARd) signaling pathway - cell viability counter screen (AID 743213); also: nearly all actives have a fitted effect of over 50% in size
How it was run: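 In this counter screen, HEK293H cells carrying a UAS-beta-lactamase reporter are co-treated with test compounds and 300 nM L165041 (final) for 17 h at 37 C; cell viability is quantified by CellTiter-Glo luminescence.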

[12] = molecular target: Peroxisome proliferator-activated receptor delta (Homo sapiens) (UniProt Q03181); test: qHTS assay to identify small molecule antagonists of the peroxisome proliferator-activated receptor delta (PPARd) signaling pathway (AID 743215; active = well fitted inhibition curve with a large enough effect in the signal ratio in the repeat runs, not every such curve was filed as active; the % refers to the signal ratio;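 also: cells stimulated with agonist L165041 at 300 nM final during compound exposure; series mostly up to about 62 µM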)
How it was run: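 Read-out is beta-lactamase FRET fluorescence, measured 2 h after substrate addition at room temperature. Beforehand, UAS-bla HEK293H cells carrying the PPARd reporter were exposed to compounds with L165041 at 300 nM final for 17 h at 37 C.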

[13] = molecular target: Bile acid receptor (Homo sapiens) (UniProt Q96RI1); test: qHTS assay to identify small molecule antagonists of the farnesoid-X-receptor (FXR) signaling pathway (AID 743217; active = well fitted inhibition curve with a large enough effect in the signal ratio in the repeat runs, not every such curve was filed as active; the % refers to the signal ratio)
Bile acid receptor (Homo sapiens), sequence (Q96RI1 whole entry, looked up): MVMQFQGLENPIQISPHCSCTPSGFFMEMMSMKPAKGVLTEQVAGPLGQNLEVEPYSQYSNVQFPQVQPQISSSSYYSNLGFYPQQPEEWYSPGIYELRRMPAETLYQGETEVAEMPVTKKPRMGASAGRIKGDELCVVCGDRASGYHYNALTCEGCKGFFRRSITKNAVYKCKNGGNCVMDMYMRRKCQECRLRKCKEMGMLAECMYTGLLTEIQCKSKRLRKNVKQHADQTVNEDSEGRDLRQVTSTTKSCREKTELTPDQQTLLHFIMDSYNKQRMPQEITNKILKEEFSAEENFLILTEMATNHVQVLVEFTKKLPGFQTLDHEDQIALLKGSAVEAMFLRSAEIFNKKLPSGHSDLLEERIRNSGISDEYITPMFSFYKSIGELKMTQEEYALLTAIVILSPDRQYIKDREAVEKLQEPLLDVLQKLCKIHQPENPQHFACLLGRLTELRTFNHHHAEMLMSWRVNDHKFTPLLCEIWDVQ
How it was run: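 HEK 293T FXR-UAS-bla, 5000 cells/well; compound + CDCA 50 uM final; 16 h, 37 °C; B/G FRET substrate 2 h RT; fluorescence.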

[14] = molecular target: Bile acid receptor (Homo sapiens) (UniProt Q96RI1); test: qHTS assay to identify small molecule agonists of the farnesoid-X-receptor (FXR) signaling pathway (AID 743220; active = well fitted activation curve with a large enough effect in the signal ratio in the repeat runs, not every such curve was filed as active; the % refers to the signal ratio)
How it was run: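 Beta-lactamase reporter under UAS control in GeneBLAzer FXR HEK 293T cells (5000/well) measured with LiveBLAzer FRET substrate after 2 h at room temperature. Compound exposure lasted 16 h at 37C.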

[15] = molecular target: Peroxisome proliferator-activated receptor gamma (Homo sapiens) (UniProt P37231); test: qHTS assay to identify small molecule agonists of the peroxisome proliferator-activated receptor gamma (PPARg) signaling pathway (AID 743094; active = well fitted activation curve with a large enough effect in the signal ratio in the repeat runs, not every such curve was filed as active; the % refers to the signal ratio)
Peroxisome proliferator-activated receptor gamma (Homo sapiens), sequence (P37231 whole entry, looked up): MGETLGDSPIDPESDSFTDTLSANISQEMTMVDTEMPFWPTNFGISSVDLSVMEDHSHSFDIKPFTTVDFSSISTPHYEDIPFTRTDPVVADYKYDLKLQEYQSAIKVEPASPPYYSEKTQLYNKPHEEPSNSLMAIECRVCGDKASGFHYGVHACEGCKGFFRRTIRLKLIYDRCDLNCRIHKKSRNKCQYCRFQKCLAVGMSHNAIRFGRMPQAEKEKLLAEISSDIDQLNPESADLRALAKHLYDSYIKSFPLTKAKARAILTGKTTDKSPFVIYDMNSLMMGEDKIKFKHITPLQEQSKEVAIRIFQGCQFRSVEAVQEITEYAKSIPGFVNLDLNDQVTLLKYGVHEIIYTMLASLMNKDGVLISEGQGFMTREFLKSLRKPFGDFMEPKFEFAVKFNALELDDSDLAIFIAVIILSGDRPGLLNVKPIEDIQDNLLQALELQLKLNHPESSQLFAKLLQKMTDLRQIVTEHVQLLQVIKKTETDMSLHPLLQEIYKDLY
How it was run: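 Beta-lactamase FRET fluorescence was the read-out after a 1 h room-temperature substrate step, following 17 h compound treatment at 37C of HEK293H cells expressing a UAS-driven bla reporter responsive to PPARg.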

[16] = molecular target: Vitamin D3 receptor (Homo sapiens) (UniProt P11473); test: qHTS assay to identify small molecule agonists of the vitamin D receptor (VDR) signaling pathway (AID 743222; calls by dose curve)
Vitamin D3 receptor (Homo sapiens), sequence (P11473 whole entry, looked up): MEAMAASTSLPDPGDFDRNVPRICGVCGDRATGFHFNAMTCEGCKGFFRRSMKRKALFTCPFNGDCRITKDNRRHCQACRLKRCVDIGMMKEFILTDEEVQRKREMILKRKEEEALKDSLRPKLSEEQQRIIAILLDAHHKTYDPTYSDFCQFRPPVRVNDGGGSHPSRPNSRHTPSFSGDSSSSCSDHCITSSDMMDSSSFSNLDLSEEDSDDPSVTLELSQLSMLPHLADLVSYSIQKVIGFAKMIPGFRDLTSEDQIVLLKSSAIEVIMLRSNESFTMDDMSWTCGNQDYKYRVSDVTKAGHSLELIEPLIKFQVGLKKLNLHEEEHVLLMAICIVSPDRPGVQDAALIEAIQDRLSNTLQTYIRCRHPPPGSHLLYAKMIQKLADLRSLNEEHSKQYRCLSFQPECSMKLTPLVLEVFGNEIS
How it was run: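 VDR-bla cells, 2,000/well; 4 h preincubation 37C; cpd (DMSO) 16 h; LiveBLAzer B/G substrate 2 h RT; fluorescence intensity read.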

[17] = molecular target: Vitamin D3 receptor (Homo sapiens) (UniProt P11473); test: qHTS assay to identify small molecule antagonists of the vitamin D receptor (VDR) signaling pathway (AID 743223; active = well fitted inhibition curve with a large enough effect in the signal ratio in the repeat runs, not every such curve was filed as active; the % refers to the signal ratio)
How it was run: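 Agonist 1alpha,25-dihydroxyvitamin D3 (3 nM in well) was added with each compound to VDR-bla cells preincubated 4 h. Cells stood 16 h at 37C, then FRET substrate 2 h at room temperature; fluorescence intensity recorded.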

[18] = molecular target: Peroxisome proliferator-activated receptor gamma (Homo sapiens) (UniProt P37231); test: qHTS assay to identify small molecule antagonists of the peroxisome proliferator-activated receptor gamma (PPARg) signaling pathway (AID 743191; calls by dose curve; also: series mostly up to about 63 µM; nearly all actives have a fitted effect of over 30% in size)
How it was run: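 GeneBLAzer PPARg UAS-bla HEK293H cells carrying a UAS-driven beta-lactamase reporter were plated at 3000 cells/well, preincubated 5 h at 37C, then given compound for 17 h at 37C; LiveBLAzer B/G FRET substrate was read after 1 h at room temperature.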

[19] = qHTS assay to identify small molecule that activate the aryl hydrocarbon receptor (AhR) signaling pathway - cell viability counter screen (AID 743086);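 also: HepG2 liver cells carrying the AhR DRE luciferase reporter; series mostly up to about 70 µM; nearly all actives have a fitted effect of over 45% in size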
How it was run: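 HepG2-AhR-luc (HG2L7.5c1) cells, 4000/well, were preincubated 5 h at 37C, exposed to compound in qHTS format for 24 hr at 37C, then given CellTiter-Fluor for 30 min; viability was read as fluorescence in the reporter wells.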

[20] = qHTS assay to identify aromatase inhibitors - cell viability counter screen (AID 743084);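 also: cells stimulated with testosterone during compound exposure; nearly all actives have a fitted effect of over 55% in size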

Measured: Potency

Cc1ccc(NC(=O)c2ccc(CN3CCN(C)CC3)cc2)cc1Nc1nccc(-c2cccnc2)n1
active: [1] 21.1 µM
inactive: [2] | [3] | [4] | [5] | [6] | [7]

O=C(c1ccco1)N1CCNCC1
inactive: [2] | [8] | [3] | [4] | [9] | [10] | [11] | [12] | [13] | [14] | [7]

O=C(Cl)c1cc(Cl)cc(Cl)c1
not listed: [8] | [12] | [13] | [14] | [18] | [19] | [20]
inactive: all other assays above

Cc1ccc(Cl)c(OCC(O)CNC(C)(C)C)c1 (centres undefined)
not listed: [1] | [11] | [13] | [14] | [15] | [19] | [20]
inactive: all other assays above

CC(C)(O)C(=O)O
not listed: [1] | [11] | [13] | [14] | [15] | [18] | [20]
inactive: all other assays above

CO[C@@H]1[C@@H](O[C@@H]2O[C@H](C)[C@@H](O[C@H]3C[C@@](C)(O)[C@@H](O)[C@H](C)O3)[C@H](N(C)C)[C@H]2O)[C@@H](CC=O)C[C@@H](C)[C@@H](O[C@@H]2CC[C@H](N(C)C)[C@@H](C)O2)/C=C/C=C/C[C@@H](C)OC(=O)C[C@H]1OC(C)=O
inactive: [20] | [15] | [18] | [2] | [8] | [3] | [4] | [5] | [9] | [7] | [16]

COc1ccnc2c1CCCCC2S(=O)c1nc2ccccc2[nH]1 (centres undefined)
inactive: [2] | [3] | [4] | [9] | [11] | [6] | [7] | [16] | [17]
active: [8] 3.35 µM

C[C@H](N)C(=O)N[C@@H](C)C(=O)NC1[C@H]2CN(c3nc4c(cc3F)c(=O)c(C(=O)O)cn4-c3ccc(F)cc3F)C[C@@H]12 (some centres undefined)
inactive: [2] | [3] | [4] | [5] | [9] | [6] | [7] | [16] | [17]

CCC(C(=O)O)c1ccc(N2Cc3ccccc3C2=O)cc1 (centres undefined)
inactive: [18] | [2] | [3] | [4] | [5] | [9] | [10] | [12] | [7] | [16] | [17]

Cc1ccc2ccccc2c1[N+](=O)[O-]
not listed: [13] | [14] | [20]
inactive: all other assays above

CCC(C)C1N=C(C)C(C)S1 (centres undefined)
not listed: [1] | [13] | [14] | [15] | [16] | [17] | [18] | [20]
inactive: all other assays above

O=C(N[C@@H](Cc1ccccc1)[C@@H](O)C(=O)N1C[C@@H](O)[C@@H](O)C1)c1cc2cc(Cl)ccc2[nH]1
inactive: [20] | [15] | [2] | [3] | [4] | [9] | [6] | [7] | [16] | [17]

CCN(CC)CC(=O)OCC(=O)[C@@]1(O)CC[C@H]2[C@@H]3CCC4=CC(=O)CC[C@]4(C)[C@H]3[C@@H](O)C[C@@]21C
inactive: [2] | [8] | [3] | [4] | [5] | [9] | [10] | [11] | [6] | [7] | [16]

CC(CC(C#N)(c1ccccc1)C(C)C)N(C)C (centres undefined)
not listed: [1] | [10] | [12] | [15] | [16] | [17] | [19] | [20]
inactive: all other assays above

O=Cc1ccc(Cl)c([N+](=O)[O-])c1
not listed: [4] | [5] | [8] | [9] | [13] | [17] | [20]
inactive: all other assays above

CC/C=C\CCO
not listed: [1] | [6] | [10] | [12] | [15] | [17] | [18] | [20]
inactive: all other assays above

COc1ccc(/C(C)=C/C(=O)O)c(OC)c1
not listed: [1] | [10] | [13] | [14] | [15] | [18] | [19] | [20]
inactive: all other assays above

CC[C@H](NC(C)C)[C@H](O)c1ccc(O)c2[nH]c(=O)ccc12
not listed: [13] | [14] | [15] | [16] | [20]
inactive: all other assays above

CC/C=C/CCO
not listed: [1] | [8] | [10] | [12] | [15] | [17] | [18] | [20]
inactive: all other assays above
